# High-throughput results from PubChem BioAssay.
# A selection: hits, their analogues and other compounds. The true share with any hit is near 3.8%.
# ELG1 DNA repair = blocks ELG1-dependent DNA repair in HEK293T cells; HEK293T ELG1-luciferase reporter, luminescence, 16 h; DNA damage induced by 5-fluorouridine; Potency, µM (top dose mostly 46.1 µM), actives largely listed as inhibitors; actives 2.3% (n = 330,000); note: nearly all actives have a fitted effect of over 55% in size
#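 In this reporter screen, reduction of luminescence relative to DMSO vehicle indicated activity. Compounds and 5-fluorouridine were added together to 2,000 cells per well, incubated for 16 hr at 37 °C, then developed with ONE-Glo.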
# Nrf2 ARE act = activators of Nrf2 (ARE) signaling; AREc32 ARE-luciferase reporter (MCF7-derived line), luminescence, 24 h; Potency, µM (titrated, usually from 46.1 µM), most hits filed as activators; actives 0.31% (n = 410,000); AID 624171; note: nearly all actives have a fitted effect of over 65% in size
#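 Each well held 1000 AREc32 cells, which were incubated with compound for 24 hr at 37 deg C after overnight attachment, and ARE reporter activity was quantified by firefly luciferase luminescence.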
# IDH1 R132H inh = inhibitors of human mutant IDH1 R132H | Potency, µM (titrated, usually from 76.6 µM), actives largely listed as inhibitors | O75874 | IDH1-R132H enzyme, NADPH consumption, diaphorase/resazurin fluorescence | AID 602179 | actives 0.093% (n = 390,000); note: nearly all actives have a fitted effect of over 65% in size
# Target sequence (O75874 whole entry R132H, stated change not applied): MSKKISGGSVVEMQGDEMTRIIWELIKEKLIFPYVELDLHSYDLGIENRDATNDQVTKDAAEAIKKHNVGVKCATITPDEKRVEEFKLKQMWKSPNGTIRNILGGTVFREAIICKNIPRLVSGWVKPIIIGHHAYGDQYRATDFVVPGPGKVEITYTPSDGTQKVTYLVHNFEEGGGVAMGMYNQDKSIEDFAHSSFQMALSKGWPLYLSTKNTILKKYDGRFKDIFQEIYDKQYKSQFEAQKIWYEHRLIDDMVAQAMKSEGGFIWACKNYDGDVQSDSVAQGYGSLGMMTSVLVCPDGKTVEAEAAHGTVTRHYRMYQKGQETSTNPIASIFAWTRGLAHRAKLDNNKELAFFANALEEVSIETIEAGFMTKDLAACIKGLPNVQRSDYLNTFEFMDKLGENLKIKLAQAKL
#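 IDH1-R132H (0.5 ug/mL dispensed) in pH 7.5 Tris buffer was preincubated 30 min with compound, then given a substrate mix of 0.016 mM NADPH and 2 mM alpha-KG for 80 min at room temperature; remaining NADPH was read by diaphorase/resazurin fluorescence.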
# A549 viability = counter-screen for Nrf2 inhibitors: cytotoxicity in A549 cells; A549 ARE-Fluc cells, CellTiter-Fluor viability, 18-24 h; Potency, µM (doses to about 46 µM), actives largely listed as inhibitors; actives 0.16% (n = 390,000)
#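 A549 ARE-Fluc cells in 5% FBS OPTI-MEM, 5000 cells/well, rested 2 h then exposed to compounds in concentration-response for 18-24 h at 37 °C. Viability by CellTiter-Fluor fluorescence (Ex 405/Em 525) after 30 min; luciferase luminescence (BugLite, 15 min, RT) read afterwards.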
# Nrf2 block = inhibitors of Nrf2 signaling; A549 ARE-Fluc reporter, luciferase luminescence, 18-24 h; actives 2.1% (n = 360,000); Potency, µM (titrated, usually from 46 µM), hits mostly inhibitors; AID 504444; note: nearly all actives have a fitted effect of over 60% in size
#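 A549 ARE_Fluc cells, 5000/well, 5% FBS OPTI-MEM; compounds in dose-response, 18-24 h at 37 °C/5% CO2; CellTiter-Fluor viability read (Ex 405/Em 525), then BugLite luciferase luminescence = Nrf2 activity.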
# A number is an active result; . = inactive; ? = inconclusive; / = no result shown; [ ] = remark or other dose. Calls come from the whole dose curve; as a rule, active = well fitted curve in the direction sought with a large enough effect; inconclusive = small, poorly fitted or top-dose-only effect, or another doubt; inactive = no such curve, though single readings can be large; an effect the other way counts as inactive or inconclusive.
SMILES,ELG1 DNA repair,Nrf2 ARE act,IDH1 R132H inh,A549 viability,Nrf2 block
Cc1ccc(C)c(NS(=O)(=O)c2ccc3c(c2)Cc2cc(S(=O)(=O)Nc4cc(C)ccc4C)ccc2-3)c1,?,.,.,.,13µM
Cc1ccc(-c2noc(-c3ccccc3NC(=O)C3CC(=O)N(c4cccc(C)c4)C3)n2)cc1 (stereo not drawn),/,.,.,.,.
CCOC(=O)Cc1csc(NC(=O)C(NC(=O)C2CCC(C)CC2)C(C)C)n1 (stereo not drawn),8.2µM,.,.,.,?
Cc1ccc(NC(=O)C2CCN(S(=O)(=O)c3cccc4nsnc34)CC2)cc1,/,.,.,.,?
Cc1cc(C)n2ncc(C(=O)Nc3ccc4c(c3)CCC4)c2n1,/,/,/,.,?
CCOC(=O)/C(C#N)=C\c1c(OCC)n(CC)c2ccccc12,?,.,.,?,?
COc1cccc(CNC(=O)C2CCCN(S(=O)(=O)N(C)c3ccc(F)cc3)C2)c1OC (stereo not drawn),/,.,.,.,26µM
Cc1ccc(CN(Cc2ccco2)C(=O)COc2ccc(C(C)C)cc2)cc1,/,.,.,.,18µM
O=C(COC(=O)c1cc(S(=O)(=O)N2CCCCC2)ccc1N1CCOCC1)c1ccc(F)cc1,10µM,.,.,.,.
Cc1ccc(-c2noc(-c3ccc(NCC4CCCO4)c([N+](=O)[O-])c3)n2)cc1 (stereo not drawn),/,.,.,.,?
COc1ccc(NC(=O)C(C)Sc2cc(-c3ccccc3)nc(C)n2)cc1Cl (stereo not drawn),/,.,.,?,20.6µM
CCOC(=O)N1CCc2c(sc3c2c(=O)n(Cc2ccccc2)c(=O)n3Cc2c(F)cccc2Cl)C1,/,.,.,.,?
CCN(Cc1ccccc1)C(=O)c1cccc(S(=O)(=O)N2CCN(c3ccc(F)cc3)CC2)c1,?,.,.,.,15µM
Cc1c(C#N)c2ccccc2n1CCOc1ccccc1F,.,.,.,.,23.1µM
CCN(Cc1ccc2c(c1)OCCO2)C(=O)CSc1nc(C)nc2sc(C)c(C)c12,13µM,.,.,.,?
C/C(=N\NC(=O)C(c1ccccc1)c1ccccc1)c1ccc(O)cc1,.,.,.,.,?
Cc1ccc(CN2CCC(CNC(=O)c3cc4ccc5cccnc5c4[nH]3)CC2)cc1,/,.,.,.,?
Cc1cc(Sc2nnc(/N=C/N(C)C)s2)c2ccccc2n1,.,.,.,.,7.3µM
Cc1ccc(Nc2nc(NCCO)nc3c2cnn3C)cc1Cl,?,.,?,.,.
O=c1cc(CSc2ccccc2)[nH]c2ccccc12,12µM,.,.,.,.
Cc1cccc(S(=O)(=O)NC(=O)C2(C)CCN2C(=O)Cc2ccc(-c3ccccc3)cc2)c1 (stereo not drawn),/,.[9.22 µM],/,/,/
CC(=O)c1ccc(NC(=O)CCS(=O)(=O)c2ccc3c(c2)n(C)c(=O)c(=O)n3C)cc1,.,.,.,.,.
COc1cccc(CNC(=O)CCn2c(=O)c3cccn3c3ccc(F)cc32)c1OC,/,.,.,.,.
Nc1nn(-c2ccccc2)nc1C(=O)OCc1ccc(Cl)cc1,/,.,/,.,.
COc1ccc(OC)c2c1C(=O)c1ccccc1C2=O,.,.,.,.,.
SMILES,ELG1 DNA repair,Nrf2 ARE act,IDH1 R132H inh,A549 viability,Nrf2 block
CC(C)CC(=O)N1CCN(S(=O)(=O)c2ccccc2)CC1,?,.,.,.,.
CCC(C)NC(=S)Nc1ccc(C(=O)OC)cc1 (stereo not drawn),.,.,.,.,18µM
O=C(Nc1cc2c(cc1Br)OCCO2)c1cccs1,?,13µM,.,.,?
Cc1cc(C(=O)C(C)OC(=O)c2ccc(NC(=O)CC#N)cc2)c(C)n1-c1ccccc1 (stereo not drawn),?,.,.,.,18.4µM
Cn1c(=O)c2c(nc(NCc3ccc4c(c3)OCO4)n2Cc2ccc(F)cc2)n(C)c1=O,?,.,.,.,23.1µM
CCc1nc(N2CCN(C(=O)c3ccco3)CC2)c(C#N)c2c1COC(C)(C)C2,?,.,.,.,15µM
O=C(Cc1cccc2ccccc12)NCC(=O)N1CCN(Cc2cccc(C(F)(F)F)c2)CC1,.,.,.,.,20.6µM
O=C(COc1ccc(-c2nnc(N3CCCCC3)c3ccccc23)cc1)N1CCCCC1,14.6µM,.,.,.,?
c1ccc(N2CC3COc4ccccc4C3=N2)cc1 (stereo not drawn),/,8.9µM,.,?,?
COc1ccccc1S(=O)(=O)Cc1ccc(C(=O)N2CCCC2)o1,.,.,.,.,.
Cc1ccc(N(Cc2ccc(C(=O)NCCSc3ccccn3)cc2)S(C)(=O)=O)cc1C,9.2µM,.,.,.,.
CCCCCn1c(=O)[nH]c2cc(C(=O)N3CCN(c4cccc(Cl)c4)CC3)ccc2c1=O,/,.,.,.,.[9.27 µM]
CCC(=O)N1CCN(c2nc(-c3ccc(Cl)cc3)cs2)CC1,.,.,.,.,?
Cc1cc(NC(=O)CSc2nc3c([nH]c4ccccc43)c(=O)n2-c2ccccc2F)no1,20.6µM,.,.,?,.
c1ccc2c(N3CCCC3)nc(-c3ccncc3)nc2c1,?,.,.,?,?
COc1cccc(-c2ccc3c(N)c(C(=O)NCc4ccc(Cl)cc4)sc3n2)c1,/,.,.,.,?
CC(Oc1ccccc1)C(=O)Nc1nc(-c2ccccn2)cs1 (stereo not drawn),?,.,.,?,?
CCc1ccc(-c2nnn(CCC(=O)OC)n2)cc1,?,.,.,.,3.3µM
Cc1cccc(C)c1NC(=O)c1nc(S(=O)(=O)Cc2ccccc2)ncc1Cl,?,?,.,.,?
CCN(Cc1ccc2c(c1)OCO2)C(=O)CSc1ncnc2sccc12,.,.,.,.,.
COc1ccc(-n2c(SCc3ccccc3)nc3c([nH]c4ccccc43)c2=O)cc1,/,.,.,.,/
Cc1c(Cl)ccc2sc(N3CCN(C(=O)C4CC4)CC3)nc12,/,.,.,.,/
O=C(COC(=O)c1cc([N+](=O)[O-])ccc1N1CCOCC1)Nc1cccc(F)c1,21µM,.,.,4.6µM,?
OC1CCCN(c2c3c(nc4cc(-c5cccc(Cl)c5)nn24)CCC3)C1 (stereo not drawn),20.6µM,.,.,.,4.61µM
Fc1ccc(Nc2ncnc3c2nc2n3CCCCC2)c(F)c1,/,.,.,.,?
